From PubChem BioAssay (Tox21)
A number with no mark means an inactive call. Inconclusive results are not listed. Where a call stands in place of a potency, no number is given. The source made the active and inactive calls. Unless noted, calls come from the whole dose curve; as a rule, active = well fitted curve in the direction sought with a large enough effect in the repeat runs; inconclusive = weak or mixed curves; inactive = no such curve, though single readings can be large; an effect the other way counts as inactive or inconclusive.

Assay: qHTS assay to identify small molecule antagonists of the estrogen related receptor (ERR) signaling pathway from Tox21 library (AID 1224848); note: nearly all actives have a fitted effect of over 50% in size
Conditions: ERR reporter cell line, luciferase antagonist mode, 18 h; series mostly up to 92.4 µM
Outline: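 Luminescent reporter read-out (ONE-Glo) from NTP's ERR cell line after 18 h treatment at 37 C with DMSO-dissolved Tox21 compounds; cells pre-plated 6 h beforehand at 2,000 per well.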

Row | Compound | Potency
1 | COc1cc(/C=C/C(=O)O[C@H]2CC[C@]34C[C@]35CC[C@]3(C)[C@@H]([C@H](C)CCC=C(C)C)CC[C@@]3(C)[C@@H]5CC[C@H]4C2(C)C)ccc1O | inactive
2 | CCC(N)(CO)CO | inactive
3 | CCCCCCCCCCC=O | inactive
4 | CCC1OCC(COc2ccc(Oc3ccccc3)cc2)O1 (centres undefined) | inactive
5 | C[C@H]1[C@H]2CC[C@H]3[C@@H]4CC=C5C[C@@H](N(C)C)CC[C@]5(C)[C@H]4CC[C@]23CN1C | inactive
6 | O=c1[nH]cnc2nc[nH]c12 | inactive
7 | C/C=C(\C)C(=O)OCc1ccccc1 | inactive
8 | CCC(C)(C)C1CCCCC1OC(C)=O (centres undefined) | inactive
9 | O=C(O)c1ccc(Cl)c(Cl)c1 | inactive

Assay: qHTS assay to identify small molecule agonists of the estrogen related receptor (ERR) signaling pathway from Tox21 library (AID 1224849; calls by dose curve; note: nearly all actives have a fitted effect of over 15% in size)
Conditions: ERR reporter cell line, ONE-Glo luciferase, 18 h; at 92.4 µM (top of the series) unless noted
Outline: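 Agonist signal is luciferase luminescence from an ERR reporter cell line treated 18 h at 37 C with DMSO-dissolved compounds, read 30 min after ONE-Glo addition at room temperature.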

Row | Compound | activity change, positive = activation
10 | COc1cc(/C=C/C(=O)O[C@H]2CC[C@]34C[C@]35CC[C@]3(C)[C@@H]([C@H](C)CCC=C(C)C)CC[C@@]3(C)[C@@H]5CC[C@H]4C2(C)C)ccc1O | -5.43% [at 42.5 µM]
11 | CCC(N)(CO)CO | 6.45%
12 | N#CC1(c2ccc(F)cc2)CCC(=O)CC1 | 6.11% [at 42.5 µM]
13 | CCCCCCCCCCC=O | 0.203%
14 | CC(C)(C)C1CCC(CC2=C(O)c3ccccc3C(=O)C2=O)CC1 (centres undefined) | -24.7% [at 42.5 µM]
15 | O=C1c2ccccc2Cc2ccccc21 | -18.6%
16 | O=c1[nH]cnc2nc[nH]c12 | 9.65% [at 42.5 µM]
17 | Cc1cc(N)c(S(=O)(=O)O)cc1Cl | 5.22%
18 | C1CCCC1 | 9.59%
19 | O=C(O)c1ccc(Cl)c(Cl)c1 | -1.94%

Assay: qHTS RealTime-Glo MT Cell Viability Assay in HepG2 cells - 24 hour (AID 1224867); note: nearly all actives have a fitted effect of over 50% in size; note: potency is the fitted concentration of half-maximal effect
Conditions: RealTime-Glo luminescence; series mostly up to 76.8 µM
Outline: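 Cells + NanoLuc/prosubstrate dispensed (600 cells/well) → 5 h at 37 C/5% CO2 → compounds in DMSO transferred → 40 h incubation at 37 C, luminescence read at 0, 8, 16, 24, 32, 40 h.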

Row | Compound | Potency | activity change, negative = cytotoxicity
20 | Nc1c(Cl)cc(Cl)cc1Cl | inactive | –
21 | CC(NN)c1ccccc1 (centres undefined) | – | 1.66% [at 15.8 µM]
22 | COc1cc(/C=C/C(=O)O[C@H]2CC[C@]34C[C@]35CC[C@]3(C)[C@@H]([C@H](C)CCC=C(C)C)CC[C@@]3(C)[C@@H]5CC[C@H]4C2(C)C)ccc1O | inactive | –
23 | CCC(N)(CO)CO | inactive | –
24 | CC1=NC(C)OC1C (centres undefined) | inactive | –
25 | CC(C)(C)C(=O)OCOC(=O)C1N2C(=O)CC2S(=O)(=O)C1(C)C (centres undefined) | inactive | –
26 | OCCCCCCCCCCCCBr | inactive | –
27 | COC(=O)C1=C(C)NC(C)=C(C(=O)OCC(C)C)C1c1ccccc1[N+](=O)[O-] (centres undefined) | 49 µM (active) | –
28 | N#CC1(c2ccc(F)cc2)CCC(=O)CC1 | inactive | –
29 | CCCCCCCCCCC=O | inactive | –
30 | CN(C)c1ccc(SC#N)cc1 | inactive | –
31 | CC(C)(C)c1ccc(C(=O)O)cc1 | inactive | –
32 | CC(C)(C)C1CCC(CC2=C(O)c3ccccc3C(=O)C2=O)CC1 (centres undefined) | inactive | –
33 | O=C1c2ccccc2Cc2ccccc21 | inactive | –
34 | Cc1nc(-c2ccc3c(c2)CCN(CCC2CCC(NC(=O)/C=C/c4ccc(F)cc4)CC2)CC3)no1 (centres undefined) | inactive | –
35 | NC(=O)NS(=O)(=O)c1ccc(N)cc1 | inactive | –

Row | Compound | Potency | activity change, negative = cytotoxicity
36 | CCC1OCC(COc2ccc(Oc3ccccc3)cc2)O1 (centres undefined) | inactive | –
37 | c1ccc(CSCc2ccccc2)cc1 | inactive | –
38 | Cc1cc(O)c(Cl)c(C)c1Cl | inactive | –
39 | Cc1c(C)c2c(c(C)c1O)CCC(C)(COc1ccc(CC3SC(=O)NC3=O)cc1)O2 (centres undefined) | inactive | –
40 | C[C@H]1[C@H]2CC[C@H]3[C@@H]4CC=C5C[C@@H](N(C)C)CC[C@]5(C)[C@H]4CC[C@]23CN1C | inactive | –
41 | CCCCCOC(=O)CCCC | inactive | –
42 | CSc1cnc(C)cn1 | inactive | –
43 | O=c1[nH]cnc2nc[nH]c12 | inactive | –
44 | Cc1cc(N)c(S(=O)(=O)O)cc1Cl | inactive | –
45 | C/C=C(\C)C(=O)OCc1ccccc1 | inactive | –
46 | CCCCCCCC(=O)[O-].CCCCCCCC(=O)[O-].[Zn+2] | inactive | –
47 | C1CCCC1 | inactive | –
48 | CN(C)CCCOC1(Cc2ccccc2)CCCCCC1 | inactive | –
49 | CCC(C)(C)C1CCCCC1OC(C)=O (centres undefined) | inactive | –
50 | O=C(O)c1ccc(Cl)c(Cl)c1 | inactive | –
51 | Cc1ccc(O)c(C(C)(C)C)c1 | inactive | –

Assay: qHTS RealTime-Glo MT Cell Viability Assay in HEK293 cells - 32 hour (AID 1224868); note: nearly all actives have a fitted effect of over 50% in size; note: potency is the fitted concentration of half-maximal effect
Conditions: RealTime-Glo luminescence; series mostly up to 76.8 µM
Outline: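 Tox21 10K qHTS, HEK293, 600 cells/well, RealTime-Glo reagent co-dispensed with cells; 5 h preincubation, compound by pintool, 37 C, luminescence at 0–40 h.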

Row | Compound | Potency
52 | Nc1c(Cl)cc(Cl)cc1Cl | inactive
53 | COc1cc(/C=C/C(=O)O[C@H]2CC[C@]34C[C@]35CC[C@]3(C)[C@@H]([C@H](C)CCC=C(C)C)CC[C@@]3(C)[C@@H]5CC[C@H]4C2(C)C)ccc1O | inactive
54 | CCC(N)(CO)CO | inactive
55 | OCCCCCCCCCCCCBr | 9.92 µM (active)
56 | CCN(CCC#N)c1ccc(N=Nc2c(Cl)cc([N+](=O)[O-])cc2Cl)cc1 | inactive
57 | COC(=O)C1=C(C)NC(C)=C(C(=O)OCC(C)C)C1c1ccccc1[N+](=O)[O-] (centres undefined) | 21.9 µM (active)
58 | CCCCCCCCCCC=O | inactive
59 | CN(C)c1ccc(SC#N)cc1 | inactive
60 | CCCCCCCCOc1ccccc1C(=O)Nc1ccc(C(=O)OCC[N+](C)(CC)CC)cc1 | 19 µM (active)
61 | CC(C)(C)C1CCC(CC2=C(O)c3ccccc3C(=O)C2=O)CC1 (centres undefined) | inactive
62 | NC(=O)NS(=O)(=O)c1ccc(N)cc1 | inactive
63 | c1ccc(CSCc2ccccc2)cc1 | inactive
64 | Cc1cc(O)c(Cl)c(C)c1Cl | inactive
65 | CCCCCOC(=O)CCCC | inactive
66 | CSc1cnc(C)cn1 | inactive
67 | O=c1[nH]cnc2nc[nH]c12 | inactive
68 | C/C=C(\C)C(=O)OCc1ccccc1 | inactive
69 | CCCCCCCC(=O)[O-].CCCCCCCC(=O)[O-].[Zn+2] | inactive
70 | C1CCCC1 | inactive
71 | C/C=C1/C(=O)C[C@H]2[C@@H]3CCC4=CC(=O)CC[C@]4(C)[C@H]3CC[C@]12C | 48.8 µM (active)
72 | CN(C)CCCOC1(Cc2ccccc2)CCCCCC1 | inactive
73 | CCC(C)(C)C1CCCCC1OC(C)=O (centres undefined) | inactive
74 | O=C(O)c1ccc(Cl)c(Cl)c1 | inactive
